Source: the supplement of paper PMC10849652
About 7,900 targets were measured; listed, in parts, are those with a hit and a random draw of the rest. About 0.6% of all pairs of compound and target were hits. Values without a mark were called inactive.

Tests used:
Assay in all cases: log2 fold change, soluble protein after heating vs DMSO (PISA); higher = thermal stabilisation; K562 cells, 10 uM, 30 min; active = over 0.2 and 3.5 SD of the protein, either way, in both replicates (recomputed)
erlotinib = compound: C#Cc1cccc(Nc2ncnc3cc(OCCOC)c(OCCOC)cc23)c1 [erlotinib]
Summary of the method: (§1)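 Soluble protein was quantified by TMTpro 16plex LC-MS/MS after channel sums were equalised. It was obtained as the supernatant after 21,000xg for 90 min from pooled aliquots of K562 cells (2×10^6 cells/mL, 10 μM compound, 30 min) heated for 3 min across 48°C-58°C and extracted in PBS with 0.5% NP-40 at 4°C. Thermal stability values are relative to control samples and come from duplicates. They are given as log2 fold changes.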

[1] = compound: C/C(=N\NC(=O)C1=CC(=CC=C1)S(=O)(=O)N2CCOCC2)/C3=C(C=CC(=C3)Cl)O
Summary of the method: as §1

[2] = compound: C1=CC(=C(C=C1Cl)C2=NC3=NC=CN=C3C(=N2)NC4=CC=NC=C4)F
Summary of the method: as §1

[3] = compound: C1=CC(=CC=C1C2=NC3=C(N2)C=C(C=C3)C(=O)N)OC4=CC=C(C=C4)Cl
Summary of the method: as §1

[4] = compound: C1=CC2=C(C=CC(=C2)/C=C\3/C(=O)NC(=NCC4=CC=CS4)S3)N=C1
Summary of the method: as §1

[5] = compound: C1=CC2=NC=CN=C2C=C1/C=C/3\C(=O)NC(=O)S3
Summary of the method: as §1

[6] = compound: C1=CC=C(C=C1)C2=NC(=C(N2)C3=CC=NC=C3)C4=CC(=C(C=C4)Cl)O
Summary of the method: as §1

[7] = compound: C1=CC=C2C(=C1)C3=NNC4=CC=CC(=C43)C2=O
Summary of the method: as §1

[8] = compound: C1CCN(C1)C(=O)NC2=CC=CC(=C2)NC3=NC=C(C(=N3)NCCC4=CN=CN4)Br
Summary of the method: as §1

[9] = compound: C1CN(CCC1(CC2=CC=C(C=C2)Cl)N)C3=NC=NC4=C3C=CN4
Summary of the method: as §1

IRAK-1-4 Inhibitor I = compound: C1COCCN1CCN2C3=CC=CC=C3N=C2NC(=O)C4=CC(=CC=C4)[N+](=O)[O-] [IRAK-1-4 Inhibitor I]
Summary of the method: as §1

ibrutinib = compound: C=CC(=O)N1CCC[C@@H](n2nc(-c3ccc(Oc4ccccc4)cc3)c3c(N)ncnc32)C1 [ibrutinib]
Summary of the method: as §1

[10] = compound: CC(=O)c1cnc2ccc(-c3cc(Cl)c(O)c(Cl)c3)nc2c1N[C@H]1CC[C@H](CN(C)C)CC1
Summary of the method: as §1

ralimetinib = compound: CC(C)(C)Cn1c(N)nc2ccc(-c3[nH]c(C(C)(C)C)nc3-c3ccc(F)cc3)nc21 [ralimetinib]
Summary of the method: as §1

[11] = compound: CC(C)(O)CC(=O)NCCn1ccc2ncnc(Nc3ccc(Oc4cccc(C(F)(F)F)c4)c(Cl)c3)c21
Summary of the method: as §1

[12] = compound: CC(C)C1=C2N=C(C=C(N2N=C1)NCC3=CC=CC=C3)NCCCCCCN
Summary of the method: as §1

[13] = compound: CC(C)C[C@@H](C=O)NC(=O)[C@H](CC(C)C)NC(=O)[C@H](CC(C)C)NC(=O)OCc1ccccc1
Summary of the method: as §1

pinometostat = compound: CC(C)N(C[C@H]1O[C@@H](n2cnc3c(N)ncnc32)[C@H](O)[C@@H]1O)[C@H]1C[C@@H](CCc2nc3cc(C(C)(C)C)ccc3[nH]2)C1 [pinometostat]
Summary of the method: as §1

[14] = compound: CC1=C(C(CC(=O)N1)C2=CC=C(C=C2)C(F)(F)F)C(=O)NC3=C(C=C4C(=C3)C=NN4)F
Summary of the method: as §1

[15] = compound: CC1=C(C2=C(C=C1)C(=O)C3=CC=CC=C3N2CCCN)C
Summary of the method: as §1

Sequence of UniProt Q9Y3E5 (Q9Y3E5 whole entry, looked up): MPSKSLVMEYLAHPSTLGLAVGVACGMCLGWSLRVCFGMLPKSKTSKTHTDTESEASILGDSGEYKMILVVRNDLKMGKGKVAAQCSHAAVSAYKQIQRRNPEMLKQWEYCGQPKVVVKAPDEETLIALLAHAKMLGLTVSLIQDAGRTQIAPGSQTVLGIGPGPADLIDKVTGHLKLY
Sequence of UniProt Q13356 (Q13356 whole entry, looked up): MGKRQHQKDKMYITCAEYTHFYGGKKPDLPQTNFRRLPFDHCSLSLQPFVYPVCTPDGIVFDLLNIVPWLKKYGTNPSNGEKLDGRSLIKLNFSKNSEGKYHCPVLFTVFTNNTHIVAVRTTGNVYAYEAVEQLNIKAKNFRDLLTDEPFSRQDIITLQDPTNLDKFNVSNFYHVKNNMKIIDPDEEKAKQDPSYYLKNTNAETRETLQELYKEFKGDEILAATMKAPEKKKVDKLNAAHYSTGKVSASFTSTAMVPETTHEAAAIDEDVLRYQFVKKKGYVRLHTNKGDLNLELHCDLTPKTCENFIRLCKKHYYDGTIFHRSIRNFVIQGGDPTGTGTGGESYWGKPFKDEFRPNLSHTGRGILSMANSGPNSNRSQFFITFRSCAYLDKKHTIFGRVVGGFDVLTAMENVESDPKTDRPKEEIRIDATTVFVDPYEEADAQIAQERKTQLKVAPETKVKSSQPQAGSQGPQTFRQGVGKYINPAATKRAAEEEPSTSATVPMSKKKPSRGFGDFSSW
Sequence of UniProt P15735 (P15735 whole entry, looked up): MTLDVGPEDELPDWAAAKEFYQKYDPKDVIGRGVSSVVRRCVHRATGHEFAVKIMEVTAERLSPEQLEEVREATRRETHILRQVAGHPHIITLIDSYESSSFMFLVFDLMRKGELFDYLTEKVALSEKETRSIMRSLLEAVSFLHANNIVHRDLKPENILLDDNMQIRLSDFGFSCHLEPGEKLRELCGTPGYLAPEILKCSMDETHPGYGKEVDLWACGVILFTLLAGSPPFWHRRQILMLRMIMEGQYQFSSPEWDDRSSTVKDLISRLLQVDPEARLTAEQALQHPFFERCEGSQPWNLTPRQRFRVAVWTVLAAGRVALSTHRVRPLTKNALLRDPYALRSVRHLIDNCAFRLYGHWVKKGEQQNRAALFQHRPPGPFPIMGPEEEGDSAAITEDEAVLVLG
Sequence of UniProt P35998 (P35998 whole entry, looked up): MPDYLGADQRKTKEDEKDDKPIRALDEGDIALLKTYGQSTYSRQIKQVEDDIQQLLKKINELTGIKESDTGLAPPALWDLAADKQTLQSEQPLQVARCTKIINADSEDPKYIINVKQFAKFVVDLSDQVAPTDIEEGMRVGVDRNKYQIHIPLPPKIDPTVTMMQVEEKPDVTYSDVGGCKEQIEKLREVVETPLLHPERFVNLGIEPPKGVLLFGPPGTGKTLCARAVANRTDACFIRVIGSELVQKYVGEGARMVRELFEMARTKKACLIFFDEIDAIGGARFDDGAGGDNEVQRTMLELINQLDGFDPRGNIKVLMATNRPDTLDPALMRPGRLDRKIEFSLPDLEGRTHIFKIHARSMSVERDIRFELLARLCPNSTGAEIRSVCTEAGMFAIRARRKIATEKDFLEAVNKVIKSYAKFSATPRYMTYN
Sequence of UniProt O75439 (O75439 whole entry, looked up): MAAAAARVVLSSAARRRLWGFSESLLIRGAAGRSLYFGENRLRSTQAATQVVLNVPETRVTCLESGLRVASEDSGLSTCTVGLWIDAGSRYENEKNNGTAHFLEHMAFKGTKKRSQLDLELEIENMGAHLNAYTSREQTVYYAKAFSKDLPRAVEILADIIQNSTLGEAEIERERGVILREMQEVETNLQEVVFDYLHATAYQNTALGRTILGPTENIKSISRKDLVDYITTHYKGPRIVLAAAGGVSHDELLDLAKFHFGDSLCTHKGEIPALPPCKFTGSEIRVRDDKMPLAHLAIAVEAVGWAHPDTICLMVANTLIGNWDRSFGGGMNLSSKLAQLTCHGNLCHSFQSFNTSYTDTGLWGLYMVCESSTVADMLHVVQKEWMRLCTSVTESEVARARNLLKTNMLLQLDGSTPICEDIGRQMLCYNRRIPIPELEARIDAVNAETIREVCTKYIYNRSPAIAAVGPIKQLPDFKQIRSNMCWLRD

| Target | log2 fold change (erlotinib) | log2 fold change [1] | log2 fold change [2] | log2 fold change [3] | log2 fold change [4] | log2 fold change [5] | log2 fold change [6] | log2 fold change [7] | log2 fold change [8] | log2 fold change [9] | log2 fold change (IRAK-1-4 Inhibitor I) | log2 fold change (ibrutinib) | log2 fold change [10] | log2 fold change (ralimetinib) | log2 fold change [11] | log2 fold change [12] | log2 fold change [13] | log2 fold change (pinometostat) | log2 fold change [14] | log2 fold change [15] |
| --- | --- | --- | --- | --- | --- | --- | --- | --- | --- | --- | --- | --- | --- | --- | --- | --- | --- | --- | --- | --- |
| PTRH2 (UniProt Q9Y3E5) | 0.015 | 0.048 | 0.125 | -0.002 | 0.049 | -0.004 | 0.169 | -0.022 | -0.038 | 0.007 | 0.059 | 0.031 | 0.075 | 0.085 | -0.065 | 0.062 | -0.081 | -0.033 | -0.008 | 0.017 |
| PPIL2 (UniProt Q13356) | 0.061 | 0.072 | 0.064 | -0.033 | 0.047 | 0.004 | 0.026 | 0.067 | -0.052 | -0.079 | -0.097 | -0.048 | -0.077 | 0 | -0.081 | -0.044 | 0.096 | -0.063 | -0.043 | 0.062 |
| PHKG2 (UniProt P15735) | -0.067 | -0.078 | 0.021 | -0.003 | -0.055 | -0.113 | 0.034 | 0.076 | -0.159 | 0.029 | -0.034 | -0.008 | 0.39 (active) | 0.031 | -0.121 | -0.041 | 0.017 | 0.054 | -0.041 | 0.115 |
| POLR2D (UniProt O15514) | -0.153 | -0.048 | 0.138 | 0.204 | 0.06 | 0.087 | -0.049 | -0.011 | 0.058 | 0.064 | 0.042 | 0.082 | 0.346 (active) | -0.012 | -0.006 | 0.374 (active) | -0.009 | -0.026 | -0.02 | 0.26 |
| POLR2A (UniProt P24928) | -0.018 | -0.019 | -0.008 | 0.024 | 0.013 | 0.039 | 0.019 | 0.026 | 0.111 | -0.042 | -0.029 | 0.054 | 0.342 (active) | 0.011 | -0.065 | 0.19 | 0.005 | -0.004 | -0.046 | 0.033 |
| PMPCB (UniProt O75439) | -0.022 | 0 | 0.031 | 0.024 | 0.019 | 0.007 | 0.023 | 0.078 | -0.014 | 0.046 | 0.035 | 0.008 | 0.01 | 0.064 | -0.108 | 0.04 | 0.012 | -0.022 | 0 | 0.015 |
| PSMC2 (UniProt P35998) | -0.05 | -0.054 | -0.057 | 0.008 | -0.001 | -0.03 | 0.019 | 0.02 | -0.007 | -0.031 | -0.024 | -0.009 | 0.079 | 0.046 | 0.011 | 0.053 | -0.183 | 0.033 | 0.039 | -0.039 |
